The source of these data is PubChem BioAssay (NCI).

Holding throughout (assay): NCI-60 one-dose screen, 48 h (100 = growth as untreated, 0 = no growth, -100 = all killed)
One assay deals with HCT-15 colon. To be noted: 10 µM unless noted.
The test system of the next assay is HT29 colon. The note with it: 10 µM unless noted.
In another assay the test system is SNB-75 CNS. The note with it: 10 µM unless noted.
Another assay has as its system SNB-19 CNS. The note with it: 10 µM unless noted.
For the next assay, the system named is U251 CNS. The note with it: 10 µM unless noted.
For the next assay, the system named is PC-3 prostate. The note with it: 10 µM unless noted.
In the next assay the test system is SK-MEL-5 melanoma. To be noted: 10 µM unless noted.
Another assay concerns UACC-62 melanoma. To be noted: 10 µM unless noted.
The next assay has as its system LOX IMVI melanoma. To be noted: 10 µM unless noted.
The subject of a further assay is SK-MEL-28 melanoma. The note with it: 10 µM unless noted.
The subject of another assay is SK-MEL-2 melanoma. The note with it: 10 µM unless noted.
In the next assay the test system is EKVX NSCLC. To be noted: 10 µM unless noted.
Another assay has as its system SN12C renal. The note with it: 10 µM unless noted.
For the next assay, the system named is UO-31 renal. The note with it: 10 µM unless noted.
In the next assay the test system is TK-10 renal. The note with it: 10 µM unless noted.
The next assay relates to ACHN renal. The note with it: 10 µM unless noted.
In another assay the test system is CAKI-1 renal. The note with it: 10 µM.
A further assay has as its system CCRF-CEM leukemia. The note with it: 10 µM unless noted.
The next assay relates to MOLT-4 leukemia. To be noted: 10 µM unless noted.
Another assay deals with A498 renal. The note with it: 10 µM unless noted.

Molecules are shown by their SMILES. The panel holds about 83,000 compounds, 20% with a hit somewhere; the sample as a whole holds those more often.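 48-hour exposure, single concentration, 96-well plates; percent growth endpoint where 0 means no net growth. Active: below 10.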 Values without a mark were called inactive. Activity calls are given as the source filed them.

On to `CCNC(=O)Oc1ccc(/C(=C(/C)c2ccccc2)c2ccc(OCCN3CCCC3)cc2)cc1`, for which the growth in the assay on HCT-15 colon is 46.5%; with HT29 colon, 9.61% (active); with SNB-75 CNS it was 79.4%; in the assay with SNB-19 CNS, 79%; in the assay with U251 CNS, 58.6%; with PC-3 prostate, 64.2%. Besides, the growth was 25.4% with SK-MEL-5 melanoma; 83.4% in the assay on UACC-62 melanoma; 18.4% with LOX IMVI melanoma; 56.2% with SK-MEL-28 melanoma; 93.3% in the assay with SK-MEL-2 melanoma; 77.3% in the assay with EKVX NSCLC. The growth in the assay with SN12C renal was 78.2%; with UO-31 renal it was 61%; with TK-10 renal it was 102%; in the assay on ACHN renal, 86%; with CAKI-1 renal, 79.9%; in the assay on CCRF-CEM leukemia, 64%. Besides, the growth in the assay on MOLT-4 leukemia is 51.7%.

In the case of `O=S(=O)(Nc1cc(Cl)cc(Cl)c1)c1ccc(-c2cnc(C3CC3)o2)cc1`, the growth was 30.9% in the assay with HCT-15 colon; 12.1% with HT29 colon; -1.98% (active) in the assay with SNB-75 CNS; 42.9% with SNB-19 CNS; 37.4% in the assay with U251 CNS; 27% in the assay with PC-3 prostate. Further, the growth with SK-MEL-5 melanoma was 36.9%; in the assay with UACC-62 melanoma it was 39.1%; in the assay with LOX IMVI melanoma it was 44.8%; with SK-MEL-28 melanoma, 69.9%; in the assay on SK-MEL-2 melanoma it was 56.8%; in the assay on EKVX NSCLC, 43.9%. Further, the growth in the assay with SN12C renal was 50.6%; in the assay on UO-31 renal, 53%; in the assay with TK-10 renal, 76.1%; in the assay with ACHN renal, 53.3%; in the assay on CAKI-1 renal, 11.8%; in the assay on A498 renal, 15.7%. In addition, the growth in the assay with CCRF-CEM leukemia is 17.2%; in the assay on MOLT-4 leukemia, 32.6%.

As to `COc1ccc(C(=O)c2c(N)c(C#N)cn2-c2cccc(OC)c2)cc1`, the growth in the assay on HCT-15 colon was 19.8%; in the assay with HT29 colon it was 7.88% (active); in the assay on SNB-75 CNS it was -23.4% (active); with SNB-19 CNS, 26.8%; in the assay on U251 CNS, 33.8%; in the assay with PC-3 prostate, 33.9%. Besides, the growth was 35.1% in the assay on SK-MEL-5 melanoma; 18.8% with UACC-62 melanoma; 37.9% with LOX IMVI melanoma; 45.8% with SK-MEL-28 melanoma; 28.8% with SK-MEL-2 melanoma; 38.7% with EKVX NSCLC. Further, the growth is 32.4% with SN12C renal; 33.8% in the assay with UO-31 renal; 69.2% with TK-10 renal; 38.5% in the assay on ACHN renal; 30.5% in the assay on CAKI-1 renal; -1.17% (active) with A498 renal. Moreover, the growth in the assay with CCRF-CEM leukemia was 18.1%; in the assay with MOLT-4 leukemia, 29.3%.

Consider `CCN1C(=O)N(CC)C2SC(N/N=C/c3ccc(OC)cc3)=NC21` (stereo not given), for which the growth with HCT-15 colon was 12%; in the assay on HT29 colon it was 15.1%; with SNB-75 CNS, 27.3%; in the assay on SNB-19 CNS, 23%; in the assay with U251 CNS, 24.5%; with PC-3 prostate, 28.9%. For the same compound, the growth in the assay on SK-MEL-5 melanoma was -0.548% (active); with UACC-62 melanoma, 38.4%; in the assay on LOX IMVI melanoma, 3.58% (active); with SK-MEL-28 melanoma it was 60.2%; with SK-MEL-2 melanoma it was 61.4%; with EKVX NSCLC it was 41.8%. In addition, the growth is 24.3% in the assay with SN12C renal; 43.5% in the assay with UO-31 renal; 72.8% in the assay on TK-10 renal; 31.3% with ACHN renal; 48.7% with CAKI-1 renal; 13.1% with CCRF-CEM leukemia. For the same compound, the growth with MOLT-4 leukemia was 10.1%.

As for `Nc1nc(N)c2c(n1)NC(c1ccc(Cl)cc1)CC(c1ccc(Nc3nc(NCCO)nc(Nc4ccc(Cl)cc4)n3)cc1)=N2` (stereo not given), the growth in the assay on HCT-15 colon is 1.91% (active); with HT29 colon, -21.8% (active); in the assay with SNB-75 CNS, 77.9%; with SNB-19 CNS it was 17.2%; in the assay on U251 CNS it was -35.6% (active); in the assay on PC-3 prostate it was 44.1%. Moreover, the growth in the assay with SK-MEL-5 melanoma was 48.4%; in the assay on UACC-62 melanoma, 91.2%; with LOX IMVI melanoma, -90% (active); in the assay with SK-MEL-28 melanoma it was 103%; with SK-MEL-2 melanoma, 54.2%; with EKVX NSCLC, 76.1%. In addition, the growth with SN12C renal is 56.6%; with UO-31 renal, 39.7%; in the assay with TK-10 renal, 72.9%; with ACHN renal, 57.5%; in the assay on CAKI-1 renal, 49.5%; with A498 renal, 82.1%. Moreover, the growth with MOLT-4 leukemia was 3.59% (active).

With `CCNCc1c(-c2cccc(OC(F)(F)F)c2)[nH]c2ccc(N3CCCC3)cc2c1=O`, the growth in the assay on HCT-15 colon was 9.2% (active); with HT29 colon it was 7.01% (active); in the assay on SNB-75 CNS, -5.02% (active); in the assay with SNB-19 CNS, 19.8%; in the assay on U251 CNS, 20%; with PC-3 prostate, 14.6%. Besides, the growth in the assay on SK-MEL-5 melanoma is 15.5%; in the assay on UACC-62 melanoma it was 30.3%; in the assay on LOX IMVI melanoma, 21.9%; in the assay on SK-MEL-28 melanoma, 48%; with SK-MEL-2 melanoma, 42.3%; in the assay with EKVX NSCLC, 88.1%. Also, the growth with SN12C renal is 28.2%; with UO-31 renal it was 31.9%; with TK-10 renal it was 90.5%; with ACHN renal it was 34.4%; in the assay on CAKI-1 renal it was -9.12% (active); in the assay with A498 renal it was -13.6% (active). In addition, the growth in the assay on MOLT-4 leukemia was 18.4%.

As to `CCN1C(=O)N(CC)C2SC(N/N=C/C=C/c3ccccc3OC)=NC21` (stereo not given), the growth in the assay on HCT-15 colon is 13.7%; in the assay with HT29 colon, 6.38% (active); in the assay with SNB-75 CNS it was 18.8%; in the assay with SNB-19 CNS, 25.5%; with U251 CNS, 18.1%; with PC-3 prostate, 26.7%. In addition, the growth with SK-MEL-5 melanoma was 13.2%; with UACC-62 melanoma it was 37.1%; in the assay on LOX IMVI melanoma, 5.74% (active); in the assay on SK-MEL-28 melanoma it was 60.2%; in the assay with SK-MEL-2 melanoma, 51.5%; in the assay with EKVX NSCLC it was 46.8%. Moreover, the growth was 28.6% in the assay on SN12C renal; 40.2% in the assay with UO-31 renal; 52.1% in the assay on TK-10 renal; 29.9% in the assay with ACHN renal; 46.7% in the assay on CAKI-1 renal; 11.3% in the assay with CCRF-CEM leukemia. Moreover, the growth with MOLT-4 leukemia is 16.9%.
